Screening data as filed in PubChem.
EWS-Fli block = EWS/Fli-driven NR0B1 reporter inhibitors, primary screen, A673 cells, NR0B1 luciferase, luminescence, MLPCN library; viability-normalised; inhibition, % at 12.6 µM; 350,000 compounds, 0.67% hits;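 active means mean inhibition of at least 50% after viability correction, with every replicate also passing that limit; inconclusive means mean reaches 50% but only one of two replicates passes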;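 further: firefly luciferase signal divided by Alamar Blue viability fluorescence both relative to DMSO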
PAX8 inh HTS = inhibitors of PAX8-driven TPO luciferase reporter, primary screen, RMG-I cells, single concentration | SteadyGlo, 24 h | inhibition, % at 12.6 µM | 360,000 compounds, 1.2% hits;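 active means mean replicate inhibition at least 60% with every replicate also reaching 60%; inconclusive means only one of the two criteria is met; inactive means mean below 60% and not all replicates reaching 60%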;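 further: luciferase light reporting Pax8 driven TPO promoter activity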
MITF TRPM1 inh = inhibitors of MITF-dependent TRPM1 promoter reporter, primary screen, cell-based, SK-MEL-5, single point, luciferase; SK-MEL-5 TRPM1 promoter luciferase, 24 h; inhibition, % at 12.5 µM; 330,000 compounds, 0.83% hits; AID 488899, 2010;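 active means mean inhibition across replicates of 60% or more, whatever share of single replicates reaches that level; inconclusive means some that reach 60%, reason not given; inactive means mean inhibition across replicates below 60%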
EBV LMP1 NFkB = EBV LMP1-driven NF-kappaB luciferase reporter inhibitors, primary screen, cell-based, luminescence, single point. LMP1-induced NF-kappaB luciferase reporter cells. inhibition, % at 12.5 µM. 350,000 compounds, 0.69% hits. AID 504558, 2011; in the data active means inhibition above about 41%; inconclusive means no clear call, values can overlap the other calls
Shn3 3UTR inh = reduction of Shn3 3'UTR firefly luciferase signal, primary screen, Schnurri-3 inhibitor project, cell-based, Clone20 osteoblasts, set 2 | Clone20 osteoblast Shn3 3'UTR firefly luciferase, 24 h | inhibition, % at 12.5 µM | 360,000 compounds, 0.52% hits | AID 588674, 2011;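 active means mean inhibition of at least 75% with every replicate also reaching 75%; inconclusive means mean inhibition at least 75% but some replicate below; inactive means mean inhibition below 75%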
LGR2 antag = inhibitors of bursicon-induced LGR2 CRE-luciferase signal, primary screen, cell-based, HEK293, CRE-luciferase reporter, bursicon stimulation | Drosophila bursicon receptor LGR2 (rickets) | bursicon-stimulated, 4 h | AID 720647, 2013 | inhibition, % at 9.99 µM | 380,000 compounds, 0.35% hits;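 active means drop in luminescence signal, shown as inhibition above about 50% in the replicate tests, limit read from the data, passing the limit was not always enough; inconclusive means probably only some replicates passing the limit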;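 further: agonist challenge used bursicon conditioned medium at about half maximal strength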
Hits are given with their value; . = inactive; ? = inconclusive; / = not tested or not shown; ! = not active in a repeat. A selection: hits, their analogues and other compounds. The true share with any hit is near 2.2%.

SMILES	EWS-Fli block	PAX8 inh HTS	MITF TRPM1 inh	EBV LMP1 NFkB	Shn3 3UTR inh	LGR2 antag
C[C@H](CO)N1C[C@H](C)[C@H](CN(C)Cc2ccc(C(=O)O)cc2)Oc2ncc(C3=CCCC3)cc2C1=O	.	.	/	/	/	.
CCCC(=O)Nc1ccc2c(c1)OC[C@H](C)N(C(=O)CC1CC1)C[C@H](C)[C@H](OC)CN(C)C2=O	.	.	/	/	/	.
CCS(=O)(=O)c1ncc(Cl)c(C(=O)Nc2ccc(S(=O)(=O)N3CCCC(C)C3)cc2)n1 (stereo unspecified)	/	102.0	104.0	.	97.5	.
C[C@@H]1CN([C@@H](C)CO)C(=O)c2cc(NC(=O)Nc3ccc(F)cc3)ccc2O[C@H]1CN(C)Cc1ccc(C(F)(F)F)cc1	.	.	/	/	/	.
CCCCCCN(C(=O)CCCCCN1C(=O)NC(c2ccc(-c3ccccc3)cc2)C(C(=O)OCc2ccccc2)=C1C)C(C(=O)NCCCC)c1ccccc1 (stereo unspecified)	.	.	/	/	/	.
C[C@H]1CN([C@@H](C)CO)S(=O)(=O)c2ccc(C#Cc3cccc(F)c3)cc2O[C@H]1CN(C)C(=O)NC1CCCCC1	.	.	/	/	/	.
C[C@H]1CN([C@@H](C)CO)C(=O)Cc2cc(NC(=O)Nc3ccc4c(c3)OCO4)ccc2O[C@@H]1CN(C)C(=O)Nc1cccc2ccccc12	.	.	/	/	/	.
Cc1cc(C)c(C#N)c(SCc2nnc(-c3ccccc3)o2)n1	78.5	.	76.5	59.2	.	77.1
C[C@H](CO)N1C[C@H](C)[C@H](CN(C)Cc2ccc(C(F)(F)F)cc2)OCCCC[C@H](C)Oc2ccc(NC(=O)Nc3ccccc3)cc2C1=O	.	85	/	/	/	.
C[C@H]1CCCCO[C@H](CN(C)Cc2ccc(C(F)(F)F)cc2)[C@@H](C)CN([C@@H](C)CO)C(=O)c2cc(NC(=O)NC3CCCCC3)ccc2O1	.	.	/	/	/	.
COCCCNC(=O)c1ccccc1Oc1ccccc1	/	/	.	.	.	/
COc1cccc(-c2ccc3c(c2)[C@H]2[C@H](CCN2C(=O)NC2CCCC2)[C@H](CO)N3C)c1	.	.	/	/	/	.
COc1cc2c3nnc(-c4ccc(F)cc4)c-3cn(Cc3ccc(C)cc3)c2cc1OC	?	.	85.5	.	.	.
Cn1nnnc1Sc1ncnc2scc(-c3ccc(-c4ccccc4)cc3)c12	.	77	.	.	.	.
CCCNC(=O)N1[C@H](CO)[C@@H](c2ccccc2)[C@@H]1C#N	.	.	/	/	/	.
COCCn1c(C)cc(C(=O)COC(=O)c2n[nH]c3ccccc23)c1C	/	.	.	55	.	/
O=C1c2cccnc2C(=O)N1Cc1ccc(S(=O)(=O)NCc2ccco2)s1	.	.	.	.	.	.
COc1ccc(CN(C)C[C@H]2OCCCC[C@H](C)Oc3ccc(NC(=O)Nc4ccc(C(F)(F)F)cc4)cc3C(=O)N([C@@H](C)CO)C[C@H]2C)cc1	67	106	/	/	/	/
O=C(C[C@@H]1C=C[C@H](NC(=O)c2ccc(F)cc2)[C@@H](CO)O1)NCCc1ccccc1	.	.	/	/	/	.
CC(=O)c1sc(NC(=O)CCS(=O)(=O)c2ccc(C)cc2)nc1C	.	85	.	.	.	.
CCc1cccc2c1Sc1ccccc1CC2N1CCNCC1 (stereo unspecified)	.	.	81	.	.	/
CC(=O)c1cccc(-c2ccnc3c2CC(C(=O)NCc2cccs2)O3)c1 (stereo unspecified)	73	?	/	/	.	.
Cc1ccc(C#N)c(SCc2nnc(-c3ccc(Cl)cc3)o2)n1	/	.	.	.	.	65.6
CN(C)CCCN(C(=O)c1ccc(Br)s1)c1nc2cc3c(cc2s1)OCCO3	.	.	.	.	.	.
CCCCCCCCN1C(=O)[C@H](CC(=O)N2CCN(C(=O)c3ccco3)CC2)C[C@@]2(C(=O)OCC)CCCC=C12	.	87	/	/	/	.
SMILES	EWS-Fli block	PAX8 inh HTS	MITF TRPM1 inh	EBV LMP1 NFkB	Shn3 3UTR inh	LGR2 antag
C[C@@H]1CN([C@H](C)CO)C(=O)c2cc(NS(=O)(=O)c3cccs3)ccc2O[C@@H]1CN(C)CC1CC1	.	.	/	/	/	.
C=CC(=O)Nc1cccc(Oc2ccnc(Nc3ccc(N4CCN(C)CC4)cc3)n2)c1	.	74	.	.	.	.
CCCC[C@@H](CNC)NC[C@H](NCCCCC1CCCCC1)C(C)C	.	.	78	.	.	.
N#C[C@@H]1[C@@H](c2ccccc2C2=CCCC2)[C@H](CO)N1C(=O)C1CCC1	.	.	/	/	/	.
Cc1nnc(NC(=O)CCS(=O)(=O)c2ccccc2)s1	.	.	.	.	.	.
O=C1C(C=NCc2cccnc2)=C(O)c2ccccc21	/	/	.	62	.	/
C[C@H](CO)N1C[C@H](C)[C@H](CN(C)C(=O)Cc2ccccc2)OCCCC[C@H](C)Oc2ccc(NS(=O)(=O)c3ccccc3)cc2C1=O	60	.	/	/	/	.
O=S(=O)(NCC1CCCO1)c1cnc(Cl)c(Br)c1 (stereo unspecified)	.	110	.	.	.	.
N#CC1=C(N)Oc2cc(N)ccc2C1c1ccsc1 (stereo unspecified)	/	.	.	.	.	.
COc1ccc(C(=O)N2[C@@H](C(C)C)COc3cc(Br)ccc3S2(=O)=O)cc1	.	65	.	.	.	.
COC(=O)[C@]12CCCCC=C1N(Cc1ccc(Cl)cc1Cl)C(=O)[C@H](CC(=O)N1CCN(C(=O)c3ccco3)CC1)C2	.	109	/	/	/	.
CCC(=O)Nc1ccc2c(c1)C(=O)N(C)[C@@H]1CC[C@@H](CC(=O)NC3CCCC3)O[C@@H]1CO2	.	.	/	/	/	.
CC(=O)Nc1cccc(-c2ccnc3c2CC(C)(C(=O)Nc2cccc(Oc4ccccc4)c2)O3)c1 (stereo unspecified)	.	64	/	/	.	.
CCS(=O)(=O)N1C[C@@H](C)[C@H](OC)CN(C)C(=O)c2ccc(NC(=O)Nc3ccccc3Cl)cc2OC[C@H]1C	.	/	/	/	/	.
Cc1cccnc1C(NC(=O)C1CCN(Cc2ccc(Oc3ccccc3)cc2)CC1)c1ccccc1 (stereo unspecified)	/	/	/	/	.	/
O=C(Nc1ccncc1)c1ccc(Cl)c(S(=O)(=O)N2CCc3ccccc32)c1	.	.	.	.	88.7	.
CCS(=O)(=O)N1Cc2ccccc2CC1C(=O)Nc1nc2ccccc2s1 (stereo unspecified)	/	.	.	.	.	57.6
COc1ccc(S(=O)(=O)N(C)C[C@@H]2Oc3c(NC(=O)NC(C)C)cccc3C(=O)N([C@@H](C)CO)C[C@H]2C)cc1	.	/	/	/	/	.
COc1ccc(C=NNC(=S)Nc2ccc(F)cc2)cc1OC	.	.	.	.	.	49.6
CC1(C(=O)Nc2cccc(Oc3ccccc3)c2)Cc2c(-c3ccccc3)ccnc2O1 (stereo unspecified)	.	.	/	/	.	.
CC(=O)N(C1=C(N)C(=O)c2ccccc2C1=O)c1ccccc1	.	.	65.3	.	.	.
COc1ccc(S(=O)(=O)Nc2ccc3c(c2)C(=O)N([C@@H](C)CO)C[C@@H](C)[C@@H](CN(C)S(=O)(=O)c2ccc(C)cc2)OCCCC[C@H](C)O3)cc1	.	.	/	/	/	.
C[C@@H]1CCCCO[C@H](CN(C)C(=O)Cc2ccccc2)[C@H](C)CN([C@@H](C)CO)C(=O)c2cc(NS(=O)(=O)c3ccc(Cl)cc3)ccc2O1	.	.	/	/	/	.
C=C1CC(Cn2cc(Br)c(=O)[nH]c2=O)(c2ccc(-c3ccccc3)cc2)OC1=O (stereo unspecified)	53	99	109	.	95	76
CC(C)c1cn(CC[C@H]2CC[C@H](NS(=O)(=O)c3ccccc3)[C@H](CO)O2)nn1	.	.	/	/	/	.
